Experimental data taken from publication PMC7819943, “Rice protein-binding microarrays: a tool to detect cis-acting elements near promoter regions in rice”.
In all, about 39,000 sequences were measured (“fluorescence intensity (a.u.)”: median about 4,300, highest 2% from about 39,000 on). What follows is part of a selection rich in the highest values, with near analogues and random picks from the rest.

The sequences below were run against T1, OsSMF1 (Oryza sativa, UniProt Q6ZLB0 1-436) (assay: protein-binding microarray (RPBM); PBS, 2% BSA, 51.3 ng/ul salmon testes DNA, 50 uM zinc acetate, 200 nM TF, 25 C, 1 h; high values mean tight binding). Conditions: protein: recombinant; tags: N-terminal polyhistidine and DsRed monomer fusion (pET32a); chain copies: 2; label: CyDye5-dUTP incorporated in the synthesized complementary strand; 3' TTTTT single-stranded linker to array surface; dsDNA, one strand shown.
T1 sequence: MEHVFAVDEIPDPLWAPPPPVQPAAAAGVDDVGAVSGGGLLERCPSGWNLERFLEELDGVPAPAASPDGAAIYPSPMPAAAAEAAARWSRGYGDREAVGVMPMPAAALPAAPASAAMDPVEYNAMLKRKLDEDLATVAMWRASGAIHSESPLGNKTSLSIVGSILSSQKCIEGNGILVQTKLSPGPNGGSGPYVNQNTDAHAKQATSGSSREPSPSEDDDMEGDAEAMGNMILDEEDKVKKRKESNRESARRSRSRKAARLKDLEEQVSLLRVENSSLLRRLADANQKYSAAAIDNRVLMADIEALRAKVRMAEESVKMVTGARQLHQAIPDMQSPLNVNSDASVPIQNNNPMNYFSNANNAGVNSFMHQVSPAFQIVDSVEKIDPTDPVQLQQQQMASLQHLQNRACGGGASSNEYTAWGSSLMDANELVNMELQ
Summary of the method: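 Using Ni–NTA, transcription factors fused N-terminally to polyhistidine and DsRed were purified after expression in E. coli BL21-CodonPlus. These were incubated at 200 nM with a blocked, double-stranded custom Agilent array for 1 h at 25 °C in a buffer containing 50 µM zinc acetate, and the array was washed. The binding signal is per-feature fluorescence intensity (arbitrary units) on an Axon 4000B scanner.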

Row | Sequence | binding signal
1 | TGAGGGCCGCCACGTCCTCATGGCCTCCGCCCCATCGGAGCGGAGTCACCTAGTGCAG | 7660 fluorescence intensity (a.u.)
2 | ACATATAATTGCCACGTCAGCGCCACATCAATGCCACGTGCGGAGTCACCTAGTGCAG | 26100 fluorescence intensity (a.u.)
3 | CAAGTGATAATCTATACCTAGTTGATGATGCCAATATCATCGGAGTCACCTAGTGCAG | 4340 fluorescence intensity (a.u.)
4 | AAAATTTAATACGACGAATGTTCAAACGGTGCAAGCAAAACGGAGTCACCTAGTGCAG | 45000 fluorescence intensity (a.u.)
5 | TCCCAAACCCCGCGCCGCCTCTTACCGCTTCGCGTCAGCTCGGAGTCACCTAGTGCAG | 63900 fluorescence intensity (a.u.)
6 | AGAGGAGCATCTTCTCGCCTGAGATTCCGTCGACGCCATTCGGAGTCACCTAGTGCAG | 3540 fluorescence intensity (a.u.)
7 | AGCCTAGGAGGAGATGTGACCTCACAGTCAGGTGTCATCGCGGAGTCACCTAGTGCAG | 3660 fluorescence intensity (a.u.)
8 | CGAAGCGGTTCAGGAAGATGGAGCGGCACGTGGCTGCGACCGGAGTCACCTAGTGCAG | 5240 fluorescence intensity (a.u.)
9 | ACCACGACCACCACAACACCACCACCTCTTCTCCTAGTCACGGAGTCACCTAGTGCAG | 3570 fluorescence intensity (a.u.)
10 | GTGTGCCGCCGCCGCTGACTCCGGAGGGAGAGGACGAGCTCGGAGTCACCTAGTGCAG | 3320 fluorescence intensity (a.u.)
11 | TTACCCTTAGTCATTTGACCCTATTACATGTGGGACCCACCGGAGTCACCTAGTGCAG | 3900 fluorescence intensity (a.u.)
12 | TATGACTAATCATGGACTAATTAGGCTCAAAAGATTCGTCCGGAGTCACCTAGTGCAG | 33200 fluorescence intensity (a.u.)
13 | CCACCGGAAACAGGGAAGAAGAGGGGTCGAGAAAGGGGAGCGGAGTCACCTAGTGCAG | 4020 fluorescence intensity (a.u.)
14 | CTATTAGAATATTTTATAATAGTTAATAGTTAATTAATTACGGAGTCACCTAGTGCAG | 39700 fluorescence intensity (a.u.)
15 | TTTGCCCATTTTATTCCCTTGCGTCATCCATTTACTGCTTCGGAGTCACCTAGTGCAG | 13800 fluorescence intensity (a.u.)
16 | ATCTGTCTTTGTTTGAAATCAGATTGGTTCAAAACAAGCGCGGAGTCACCTAGTGCAG | 21900 fluorescence intensity (a.u.)
17 | TGGATATGCATGCGTACGTACGTAGCTTACCTATAGCTAGCGGAGTCACCTAGTGCAG | 3500 fluorescence intensity (a.u.)
18 | GCCCTGTTCCCTGCAGAGAATCATTATATACTCCCTCCAACGGAGTCACCTAGTGCAG | 48100 fluorescence intensity (a.u.)
19 | CTATGCCTTGTCAACATTCAACCCCTCCAATAGACTTTGTCGGAGTCACCTAGTGCAG | 3210 fluorescence intensity (a.u.)
20 | CGCGCTGTCTGCACCGCCGCCGCCGCCGCCGGCGGAACCCCGGAGTCACCTAGTGCAG | 25200 fluorescence intensity (a.u.)
21 | ATAACAGCGGGCCTTACGTGTACATGATAGTATATAGTACCGGAGTCACCTAGTGCAG | 7000 fluorescence intensity (a.u.)

Row | Sequence | binding signal
22 | GGCGGCCACGGGCTCCGGCGGAGGGCGGCGTGGTGGCGGCCGGAGTCACCTAGTGCAG | 14400 fluorescence intensity (a.u.)
23 | TGTTTATTGGCTTTGTCATATGATAAATGAATTAATTGTTCGGAGTCACCTAGTGCAG | 30500 fluorescence intensity (a.u.)
24 | TCCAATCCTGCGTGGAGTAATTTATTTCAAGCGCAACAGGCGGAGTCACCTAGTGCAG | 3630 fluorescence intensity (a.u.)
25 | CCACCATGGATCCGACGTGGCACAACCACATTGGTCCCTCCGGAGTCACCTAGTGCAG | 17700 fluorescence intensity (a.u.)
26 | TTTCAGAGTTTGAAGTTGGAAATCAACCTTGTTGTTCTCTCGGAGTCACCTAGTGCAG | 63100 fluorescence intensity (a.u.)
27 | TGCACGCTGCGGCGTACGTCGCGTGCGCACACGGGAATTTCGGAGTCACCTAGTGCAG | 3190 fluorescence intensity (a.u.)
28 | GTCTGGATCAGAGCTGTCCACATTGGTTGTATTCCTCTTTCGGAGTCACCTAGTGCAG | 3620 fluorescence intensity (a.u.)
29 | TAGTCCTCCTTGGCTACGGTGTCATAGATCGAGGCCTCCGCGGAGTCACCTAGTGCAG | 50200 fluorescence intensity (a.u.)
30 | GGGCTTGCCCATTACGCGTTGCTATAGACGCCCTTTCATTCGGAGTCACCTAGTGCAG | 41600 fluorescence intensity (a.u.)
31 | CACCCGTGCGTAATCATGACGCCGGGGTGACGTCACCATCCGGAGTCACCTAGTGCAG | 30200 fluorescence intensity (a.u.)
32 | CCGTACTCATAAAGGAAGTCGTTTTGGACAGCATCACGGTCGGAGTCACCTAGTGCAG | 4170 fluorescence intensity (a.u.)
33 | CAGGTACTTAACTTTAGTCCCTGTCTTTAGACACTAATTTCGGAGTCACCTAGTGCAG | 5100 fluorescence intensity (a.u.)
34 | TTGCTGCAAATGACGTCGACATGTGCGTGGCATACCATGGCGGAGTCACCTAGTGCAG | 15000 fluorescence intensity (a.u.)
35 | GTTACGACAAGTGCCACAAACCAGCAGAAGCAAAGGTAGACGGAGTCACCTAGTGCAG | 47900 fluorescence intensity (a.u.)
36 | ATAATAGCACATGTGGATATCTGTAGAATTCATTTCGTGTCGGAGTCACCTAGTGCAG | 3550 fluorescence intensity (a.u.)
37 | TTAATTATTAAATTCTTTTCACTGTCTACTACTTGTTCCGCGGAGTCACCTAGTGCAG | 22300 fluorescence intensity (a.u.)
38 | TAAGCGCCACATCAGTGCCACGTCGGATGAAGACCGAGTCCGGAGTCACCTAGTGCAG | 25000 fluorescence intensity (a.u.)
39 | GAGCAGGAGGAGCTGAGCGACTCCGAGTCGGGCGCCGAGTCGGAGTCACCTAGTGCAG | 40100 fluorescence intensity (a.u.)
40 | ACACAGCCACGCCCGTACGCAGCTACGTACGCACGCATCACGGAGTCACCTAGTGCAG | 5670 fluorescence intensity (a.u.)
41 | TGTTCATAAAAGTAAATGTGCGTGCGTGATTGTATTGTATCGGAGTCACCTAGTGCAG | 12500 fluorescence intensity (a.u.)
42 | ATAAAAGAGAAGAGCAGCAGGCCAGCTGCAGGACGGACTTCGGAGTCACCTAGTGCAG | 3820 fluorescence intensity (a.u.)
